The list is not random: actives were taken first. Their share in the collection is about 7.6%.
RORgamma inh = blocks mouse ROR gamma transcriptional activity; hit rate 5.4% among 310,000; Drosophila S2 Gal4-RORgamma UAS-luciferase reporter, 20 h; Potency, µM (top dose mostly 53.6 µM), inactives show at the top dose activity change, negative = inhibition, most hits filed as inhibitors; P51450; note: potency is the fitted concentration of half-maximal effect; % is set by controls: 0 for no effect and ±100 for the full control effect; nearly all actives have a fitted effect of over 60% in size
Target sequence (P51450 whole entry, looked up, the tested form may be a part): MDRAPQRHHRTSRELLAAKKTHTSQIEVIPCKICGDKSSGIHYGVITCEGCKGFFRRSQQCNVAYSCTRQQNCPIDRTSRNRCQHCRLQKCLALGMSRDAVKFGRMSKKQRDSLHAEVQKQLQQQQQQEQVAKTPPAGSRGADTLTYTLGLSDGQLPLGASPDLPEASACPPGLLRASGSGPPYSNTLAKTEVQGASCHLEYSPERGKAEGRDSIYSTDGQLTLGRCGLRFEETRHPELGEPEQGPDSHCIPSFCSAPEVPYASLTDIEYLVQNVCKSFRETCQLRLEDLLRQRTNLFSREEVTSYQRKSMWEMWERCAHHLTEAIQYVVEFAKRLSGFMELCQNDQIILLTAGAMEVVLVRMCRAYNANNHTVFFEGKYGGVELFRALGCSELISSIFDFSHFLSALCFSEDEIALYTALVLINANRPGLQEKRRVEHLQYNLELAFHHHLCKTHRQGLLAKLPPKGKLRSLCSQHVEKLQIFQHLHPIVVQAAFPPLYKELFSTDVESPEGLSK
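Luciferase reporter read in Schneider cells carrying Gal4-RORγ (mouse) and UAS-Photinus luciferase; cells given compound 1 h before 700 uM copper sulfate induction, then incubated 20 h at ambient temperature.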
p53 reactivator = mutant p53 re-activation in reporter cells; H1299 p53-A138V BP100-luciferase reporter, luminescence, 24 h; Potency, µM (doses to about 92.2 µM), for the others: at the highest dose activity change, positive = activation, hits mostly activators; hit rate 0.063% among 320,000; note: potency is the fitted concentration of half-maximal effect; % of control where 0% means no effect; nearly all actives have a fitted effect of over 45% in size
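p53-null H1299 cells stably carrying temperature-sensitive p53-A138V and a BP100-luciferase reporter were pinned with compounds (4-point, 1:5 series) and held 24 hrs at 37 deg C. Luminescence was read 10 min after detection reagent.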
ELG1 DNA repair = inhibitors of ELG1-dependent DNA repair in HEK293T cells; hit rate 2.3% among 330,000; HEK293T ELG1-luciferase reporter, luminescence, 16 h; DNA damage induced by 5-fluorouridine; Potency, µM (top dose mostly 46.1 µM), without a hit: at the top dose activity change, negative = inhibition, actives largely listed as inhibitors; note: potency is the fitted concentration of half-maximal effect; % is set by controls: 0 for no effect and ±100 for the full control effect; nearly all actives have a fitted effect of over 55% in size
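Cells (2,000 per well) received 5-fluorouridine plus test compound or DMSO and were incubated 16 hr at 37 °C, 5% CO2. Luciferase activity was read by luminescence 30 min after ONE-Glo addition; signal suppression marked inhibition of damage-induced ELG1 function.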
Giardia kill = kills Giardia lamblia; Giardia lamblia trophozoite viability; activity change, % at 7.66 µM, hits read low; hit rate 0.15% among 340,000; in the data active = activity change below about -80%; inconclusive = between about -30% and that limit;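 note: parasites exposed to compound for two days anaerobically before the ATP read; % is set by controls: 0 for no effect and ±100 for the full control effect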
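ATP-content bioluminescence gauges trophozoite survival. Cells (100/well) receive compound and incubate anaerobically for 48 hrs at 37 deg C; detection reagent follows for 15-30 min at room temperature.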
VP16 counter = Gal4-VP16 reporter inhibition counter-screen. Drosophila S2 Gal4-VP16 UAS-luciferase, luminescence, 20 h. Potency, µM (doses to about 53.6 µM), inactives show top-dose activity, negative = inhibition, actives largely listed as inhibitors. hit rate 3.5% among 310,000;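 note: Gal4-VP16 expression switched on by copper sulfate through the metallothionein promoter; potency is the fitted concentration of half-maximal effect; % is set by controls: 0 for no effect and ±100 for the full control effect; nearly all actives have a fitted effect of over 50% in size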
BRCA1 expr up = BRCA1 expression activation; hit rate 1.1% among 380,000; MCF7-BRCA1-FFLuc reporter, luminescence, 48 h; response scale: scaled: vehicle 0%, 10 µM genistein 100%; Potency, µM (top dose mostly 46.1 µM), without a hit: top-dose activation, hits mostly activators; note: potency is the fitted concentration of half-maximal effect; nearly all actives have a fitted effect of over 80% in size
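Cells: MCF7-BRCA1-FFLuc, 2000/well. Exposure: 48 h, 37 °C, 5% CO2. Read: luminescence, 15 min post-substrate. Controls: genistein 10 microM (maximal activation), DMSO (neutral).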
Starred values were filed as active, the others as inactive; ? = inconclusive; . = not tested or not shown; [ ] = remark or other dose. Unless noted, calls come from the whole dose curve; as a rule, active = well fitted curve in the direction sought with a large enough effect; inconclusive = small, poorly fitted or top-dose-only effect, or another doubt; inactive = no such curve, though single readings can be large; an effect the other way counts as inactive or inconclusive.

SMILES | RORgamma inh | p53 reactivator | ELG1 DNA repair | Giardia kill | VP16 counter | BRCA1 expr up
Cc1cn(C2CC(O)C(CO)O2)c(=O)n(Cc2ccccc2)c1=O (configuration not stated) | . | . | . | ? | . | -1%
Cc1[nH]nc(-c2ccc(OCc3cnn(-c4ccccc4)c3)cc2O)c1Oc1ccc(F)cc1 | 7.1µM* | -6% | 8% | 5 | 10µM* | -55%
N/C(=N\OC(=O)c1cccc2ccccc12)c1ccncc1 | -17% | ? | ? | -7 | -8% | 8%
CCOC(=O)c1cc(-c2ccc(N)cc2)sc1N | 38% | 9% | ? | 7 | 27% | ?
Cc1ccc(N2CC(C(=O)NCCS(=O)(=O)N3CCN(c4ccccc4F)CC3)CC2=O)cc1 (configuration not stated) | -17% | 3% | 4% | 43 | -4% | -6%
O=C(CSc1nnnn1C1CCCCC1)Nc1ccccc1F | 28% | -1% | 1% | -2 | -23% | 17%
CCOc1ccc(C2C(C#N)=C(N)Oc3cc(C)[nH]c(=O)c32)cc1OC (configuration not stated) | 2% | -2% | 0% | 1 | -7% | -13%
CCOC(=O)C1CCN(CC(=O)Nc2c(C(=O)OC)[nH]c3ccc(Cl)cc23)CC1 | ? | -12% | 21µM* | 0 | 10µM* | -29%
COC(=O)c1ccc(NC(=S)Nc2ccc3ccccc3c2)cc1 | 13µM* | 16% | ? | 14 | ? | 31%
COc1ccccc1NC(=S)N(Cc1ccco1)Cc1cc2cc(C)c(C)cc2[nH]c1=O | -3% | 1% | ? | -4 | ? | -78%
CCc1cc2c(=O)n(Cc3ccco3)c(SCC(=O)N(C)C3CCS(=O)(=O)C3)nc2s1 (configuration not stated) | 10µM* | ? | 1% | -8 | ? | -16%
Cc1cccc(N2CCN(C(=S)Nc3ccc4nc(N5CCN(C)CC5)cc(C)c4c3)CC2C)c1 (configuration not stated) | ? | 0% | 12% | -89* | ? | 0%
CCCOC(=O)CSc1nc(N2CCOCC2)c2c(c1C#N)CC(C)(C)OC2 | 14% | -2% | ? | -26 | 8% | -15%
COc1ccccc1NS(=O)(=O)c1cccc(C(=O)N/N=C/c2ccc(N3CCOCC3)cc2)c1 | -52% | 1% | -5% | -5 | -12% | -5%
Cc1cc(C)n(-c2nc(N(C)C)nc(N3CCOCC3)n2)n1 | 3.2µM* | 0% | -28% | -2 | ? | 7%
CCOC(=O)CSc1nc2ccc(NC(=O)CSc3nnnn3Cc3ccccc3)cc2s1 | 20% | -4% | -4% | -5 | -9% | -2%
O=C(N/N=C/c1cccc([N+](=O)[O-])c1)c1cccc(Br)c1 | ? | 5% | ? | 13 | 15% | 52%
CC(C)C(c1nnnn1C(C)(C)C)N1CCC(Cc2ccccc2)CC1 (configuration not stated) | ? | 8% | ? | 19 | 22µM* | -33%
COc1cccc2[nH]c(=O)c(-c3ccccc3)cc12 | 3% | ? | ? | -3 | 5% | 3.2µM*
CCOC(=O)C(=O)Nc1cc([N+](=O)[O-])ccc1C | -1% | -5% | -2% | -5 | -9% | 2%
Cn1cnc(S(=O)(=O)N2CCN(c3ccc(Cl)cc3)CC2)c1 | 97% | -13% | 0% | 4 | 2% | -4%
C=C1C(=O)C23C(O)C1CCC2C12CCCC(C)(COC(C)=O)C1C(O)C3(O)OC2 (configuration not stated) | . | . | . | -7 | . | -89%
CC(C)CC(=O)NC(=S)NNC(=O)c1ccc([N+](=O)[O-])cc1 | 4µM* | ? | -3% | ? | 5.6µM* | -72%
O=C(CCNC(=O)c1ccc(Cl)cc1)NCCC1=CCCCC1 | . | 9% | ? | -7 | . | 7.9µM*
CCOC(=O)C1(Cc2ccccc2Cl)CCN(C(=O)CN2CCOC2=O)CC1 | 5% | 6% | ? | 25 | -15% | 13µM*
SMILES | RORgamma inh | p53 reactivator | ELG1 DNA repair | Giardia kill | VP16 counter | BRCA1 expr up
COc1ccc(/C=N\NC(=O)c2ccccc2F)cc1COc1ccc(F)cc1F | 16µM* | 10% | 8% | 7 | 20µM* | -21%
Cc1ccc(C)c(C(=O)N(Cc2nc(-c3ccc(Cl)cc3)no2)C(C)C)c1 | -10% | -5% | 21µM* | 2 | -29% | -30%
C/C(=N\NC(=O)c1ccn(C)n1)c1ccc(NC(=O)C2CCCC2)cc1 | 5% | 6% | -15% | -7 | 17% | 2%
COCCNC(=O)CN(c1cccc(OC)c1)S(=O)(=O)c1ccc(C)cc1 | 1%[10 µM] | 3% | 3% | 3 | 14% | 0%
O=C(c1ccc2c(c1)OCO2)N1CCN(S(=O)(=O)N2CCCCC2)CC1 | 0% | 1% | 6% | -26 | -2% | -7%
O=c1c2ccccc2[nH]c(=S)n1Cc1cccnc1 | ? | -5% | 4% | -1 | ? | 1%
O=C(c1ccco1)n1nc(-c2ccccc2)nc1SCc1ccccc1 | 20% | 18% | ? | -14 | 17% | 2.8µM*
Cc1ccc(Cn2c(=S)[nH]c3ccc(N4CCOCC4)cc3c2=O)o1 | 3.2µM* | ? | -21% | -2 | 4µM* | 34%
CC(=O)O[C@H]1[C@@H](O)[C@H](O)[C@H](Oc2c(O)c(C)c3c4c2[C@@H](C)CC[C@@H]4[C@@H](C)C[C@H]3C=C(C)C)O[C@H]1C | . | -15% | 27% | -4 | . | -70%
Cc1ccccc1OCC(=O)N/N=C/c1ccc(N2CCOCC2)o1 | 14µM* | -4% | ? | -19 | 6.3µM* | -23%
O=[N+]([O-])c1c(NCCCO)cc(Sc2ccc(Cl)cc2)c2nonc12 | 5µM* | -39% | 2% | 0 | 5µM* | -93%
CCOc1ccc(CN2C(=O)c3ccccc3C2=O)cc1C(=O)O | 0% | -7% | 5% | -12 | 1% | -5%
COc1cccc2nc(-c3cccs3)nc(NN3C(=O)C=C(C)C3=O)c12 | 6.3µM* | . | . | . | 5µM* | .
COc1ccc(N=Nc2ccc(O)c3ncccc23)cc1 | 0.13µM* | 20% | 2% | -8 | ? | -65%
Cc1cc(N2CCN(C)CC2)nc2ccc(NC(=S)N3CCN(c4cccc(Cl)c4)CC3)cc12 | -20% | -1% | 6% | -81* | -23% | -4%
O=C(Cc1ccc2c(c1)OCCO2)N1CCN(S(=O)(=O)c2cccs2)CC1 | 37% | -4% | -18% | -4 | 0% | 11%
